Screening data: PubChem BioAssay, several laboratories
SRC3 inh: SRC3 coactivator transcriptional activity inhibitors, primary screen, cell-based, luminescence; Nuclear receptor coactivator 3 (Homo sapiens), Q9Y6Q9; HEK293 GAL4-SRC3 luciferase reporter; inhibition, % at 3.6 µM; 360,000 tested, 0.17% active; AID 588352, 2011;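 active = inhibition above a per-campaign cutoff, the mean of all compounds plus 3 SD, cut at about 60% in these data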;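 note: higher means less SRC3-driven luciferase light from the GAL4 reporter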
Target sequence (Q9Y6Q9 whole entry, looked up, the tested form may be a part): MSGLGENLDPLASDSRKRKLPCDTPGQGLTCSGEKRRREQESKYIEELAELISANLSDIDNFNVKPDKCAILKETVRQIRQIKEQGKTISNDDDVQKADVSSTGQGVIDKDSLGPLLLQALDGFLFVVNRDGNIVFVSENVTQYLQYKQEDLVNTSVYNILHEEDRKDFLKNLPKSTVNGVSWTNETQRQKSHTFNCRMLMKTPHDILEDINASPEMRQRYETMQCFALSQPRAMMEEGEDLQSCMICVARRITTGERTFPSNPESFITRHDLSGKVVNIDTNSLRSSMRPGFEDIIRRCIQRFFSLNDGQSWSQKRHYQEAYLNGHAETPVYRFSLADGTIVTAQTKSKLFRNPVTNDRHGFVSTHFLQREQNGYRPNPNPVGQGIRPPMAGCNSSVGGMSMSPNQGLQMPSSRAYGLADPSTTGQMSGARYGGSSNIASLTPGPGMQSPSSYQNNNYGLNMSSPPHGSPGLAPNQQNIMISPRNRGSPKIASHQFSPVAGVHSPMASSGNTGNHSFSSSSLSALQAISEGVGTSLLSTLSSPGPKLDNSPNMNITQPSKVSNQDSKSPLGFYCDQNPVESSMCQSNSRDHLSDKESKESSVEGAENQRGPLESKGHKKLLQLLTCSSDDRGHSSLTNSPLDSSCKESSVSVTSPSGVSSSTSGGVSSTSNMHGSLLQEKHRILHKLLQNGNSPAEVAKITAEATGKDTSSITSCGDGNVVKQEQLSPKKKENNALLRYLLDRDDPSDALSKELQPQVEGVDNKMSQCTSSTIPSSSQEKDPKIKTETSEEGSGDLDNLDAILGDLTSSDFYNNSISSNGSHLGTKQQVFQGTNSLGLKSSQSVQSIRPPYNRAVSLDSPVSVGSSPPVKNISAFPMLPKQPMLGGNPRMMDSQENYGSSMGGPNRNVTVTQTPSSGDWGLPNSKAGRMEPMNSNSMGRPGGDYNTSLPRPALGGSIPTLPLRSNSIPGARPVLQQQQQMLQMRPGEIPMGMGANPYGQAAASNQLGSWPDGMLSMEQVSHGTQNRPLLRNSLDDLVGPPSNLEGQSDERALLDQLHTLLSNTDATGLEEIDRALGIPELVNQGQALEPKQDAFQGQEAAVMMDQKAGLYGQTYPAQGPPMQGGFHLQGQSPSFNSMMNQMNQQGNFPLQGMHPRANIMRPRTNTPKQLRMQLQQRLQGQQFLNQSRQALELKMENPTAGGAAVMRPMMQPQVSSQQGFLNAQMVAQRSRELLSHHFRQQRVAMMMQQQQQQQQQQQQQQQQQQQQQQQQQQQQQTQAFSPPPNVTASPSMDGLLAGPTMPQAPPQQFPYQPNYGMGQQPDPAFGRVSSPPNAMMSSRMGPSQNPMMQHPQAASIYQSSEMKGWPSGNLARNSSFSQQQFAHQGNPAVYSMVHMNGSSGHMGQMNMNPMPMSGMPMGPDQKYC
Gli-Sufu block: Gli-Sufu pathway antagonists, primary screen, luciferase luminescence, Sufu-KO-LIGHT cells, uHTS. inhibition, % at 5 µM. Sufu-KO-LIGHT fibroblasts, Gli luciferase reporter luminescence. 340,000 tested, 0.74% active. AID 588413, 2011;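 active = inhibition above about 55%, limit read from the data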
LRH-1 inv ag: LRH-1 (NR5A2) inverse agonists, primary screen, cell-based, luminescence, HEK293T, StAR-luciferase reporter | Nuclear receptor subfamily 5 group A member 2 (Homo sapiens), O00482 | LRH-1 transfected, 24 h | inhibition, % at 3.6 µM | 360,000 tested, 0.13% active | AID 602396, 2012;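 active = inhibition above the mean inhibition of all tested compounds plus 3 SD, cut at about 73% in these data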
NCOA1 inh: SRC1 coactivator transcriptional activity inhibitors, primary screen, cell-based, luminescence; Nuclear receptor coactivator 1 (Homo sapiens), Q15788; HEK293 GAL4-SRC1 luciferase reporter; inhibition, % at 3.6 µM; 360,000 tested, 0.12% active; AID 588354, 2011;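 active = inhibition above the campaign mean plus 3 SD, with each screening campaign given its own cutoff, cut at about 60% in these data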
NR2F2 inh: NR2F2 transcriptional activity inhibitors, primary screen, cell-based, luciferase reporter, HEK293T, luminescence; COUP transcription factor 2 (Homo sapiens), P24468; HEK293T NGFI-A luciferase reporter; inhibition, % at 8.6 µM; 370,000 tested, 0.7% active;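 active = inhibition above a per-plate cutoff, mean inhibition of test wells between control levels plus 3 SD, cut at about 38% in these data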;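 note: cells cotransfected with COUP-TFII expression vector driving the NGFI-A reporter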
SRC2 inh: inhibition of GAL4-SRC2 driven luciferase reporter, primary screen, SRC2 inhibitor project, cell-based, luminescence; Nuclear receptor coactivator 2 (Homo sapiens), Q15596; HEK293 GAL4-SRC2 luciferase reporter; 370,000 tested, 0.17% active; AID 651957, 2012; inhibition, % at 9 µM;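 active = inhibition above the mean inhibition of all tested compounds plus 3 SD, set per campaign, cut at about 52% in these data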
Of the large screens only hits and unclear results are named; the others gave an inactive call. Hits are enriched below; roughly 1.3% of the tested compounds scored in any of these assays.

O=C(O)C1CCCN1c1nc(-c2ccc(Cl)c(Cl)c2)cc(C(F)(F)F)n1 (stereo not drawn)	SRC3 inh 72.4, LRH-1 inv ag 91.9
Cn1c(/C(C#N)=C/c2ccc(-c3ccc(S(N)(=O)=O)cc3)o2)nc2ccccc21	SRC3 inh 68
Cc1onc(-c2ccccc2)c1C(=O)NC(=S)NNC(=O)c1ccccc1O	SRC3 inh 76, LRH-1 inv ag 90, NCOA1 inh 64
CC(=O)Nc1ccc(NC2=Nc3ccccc3N3C2=Nc2c(c(C)nn2-c2ccccc2)C3c2ccccc2)cc1 (stereo not drawn)	Gli-Sufu block 60
CCOc1ccccc1C(=O)N1CCN(c2cccc(Cl)c2)CC1	Gli-Sufu block 58.7
COCCCN1C(=O)[C@H](CC(=O)NCc2ccc(C)o2)[C@]2(C(=O)OC)CCCCC=C12	none (no result: SRC3 inh, Gli-Sufu block, LRH-1 inv ag, NCOA1 inh)
COC(=O)c1ccc2c(c1)C(C)(C)C(/C=C/c1ccccc1O)=[N+]2C	Gli-Sufu block 65
CCC(=O)Nc1ccc(NC(=O)c2oc3ccccc3c2C)cc1	SRC2 inh 58
COc1ccc(NC(=S)N2CCN(Cc3ccccc3)CC2)cc1	none
CC(C)(C)N(NC(=O)Nc1cccc(F)c1)C(=O)c1ccccc1Cl	none (no result: SRC3 inh, Gli-Sufu block, LRH-1 inv ag, NCOA1 inh)
O=C1C(Nc2ccccc2)=C/C(=N/S(=O)(=O)c2cccs2)c2ccccc21	SRC3 inh 87, LRH-1 inv ag 79, NCOA1 inh 85 (no result: NR2F2 inh, SRC2 inh)
COc1ccc(C(=O)CCC(=O)O)cc1	none
CCCCCCCCCCOC(=O)Cn1c(COc2ccccc2)[n+](C)c2ccccc21	Gli-Sufu block 62
COCCC1CCCCN1C(=O)c1cc(COc2ccc(C)nc2)on1 (stereo not drawn)	none
CCCCNC(=O)C1CCCN1C(=O)Nc1cccc(C)c1 (stereo not drawn)	none (no result: SRC3 inh, Gli-Sufu block, LRH-1 inv ag, NCOA1 inh)
c1ccc2c(c1)CCN(c1nc3cc4c(cc3s1)OCCO4)C2	NR2F2 inh 61, SRC2 inh 58
Cc1cc(C)cc(NS(=O)(=O)c2ccc(NC(=S)NC(=O)c3cccs3)cc2)c1	none
O=C1C=CC2(C=C1)O[C@H](Cc1ccccc1)[C@@H](Cc1ccccc1)O2	NR2F2 inh 100, SRC2 inh 54
Cc1c(COC(=O)NC(C)C)c(COC(=O)NC(C)C)c2n1CS(=O)(=O)C2	none (no result: SRC3 inh, Gli-Sufu block, LRH-1 inv ag, NCOA1 inh)
O=C(CCl)NC(Cc1ccccc1)c1ccccc1 (stereo not drawn)	SRC2 inh 56.6
O=C(COc1ccc2c(-c3ccccc3)cc(=O)oc2c1)NCc1ccccn1	none
CCCCCCn1c(-c2ccc(Cl)cc2Cl)csc1=Nc1ccccc1	none (no result: SRC3 inh, Gli-Sufu block, LRH-1 inv ag, NCOA1 inh)
CCCCOc1ccc(C(=O)n2ccc3ccc(-c4ccc5ccn(Cc6ccccc6)c5c4)cc32)cc1	none (no result: SRC3 inh, Gli-Sufu block, LRH-1 inv ag, NCOA1 inh)
CC1CC(C)CN(S(=O)(=O)c2ccc(C(=O)NCCCn3ccnc3)cc2)C1 (stereo not drawn)	SRC3 inh 61.8, LRH-1 inv ag 84.2 (no result: NR2F2 inh, SRC2 inh)
CC(=O)O[C@@H]1C[C@H]2C(C)(C)C(=O)C=C[C@]2(C)[C@H]2CC[C@@]3(C)[C@H](c4ccoc4)OC(=O)[C@H]4O[C@]43[C@@]21C	SRC2 inh 52.3
COc1ccc(CNCc2c(F)cccc2F)cc1OC	none
O=C(O)C1CCCCC1C(=O)Nc1ccc2c(c1)OCCO2 (stereo not drawn)	SRC2 inh 55.3
CN(C)S(=O)(=O)c1cccc(NC(=O)c2ccc(N3CCCC3=O)cc2)c1	none
CC(C)(C)S(=O)N1C[C@@H]2CC(=O)C(c3ccccc3)=C2[C@H]1CCO (stereo partly drawn)	none (no result: SRC3 inh, Gli-Sufu block, LRH-1 inv ag, NCOA1 inh)
COc1ccc2cc3cc(C(=O)NCCc4ccc(OC)c(OC)c4)oc3nc2c1	NR2F2 inh 53.8
Cc1cnc(NC(=O)CCCc2nc3ccccc3s2)s1	LRH-1 inv ag 83
Oc1ccc(CN2CCC(Cc3ccccc3)CC2)c2cccnc12	Gli-Sufu block 67.0 (no result: SRC3 inh, LRH-1 inv ag, NCOA1 inh)
CCOC(=O)[C@]12CCCCC/C=C\1N(CCc1ccc(Cl)cc1)C(=O)[C@H]2CC(=O)NCc1ccc(OC)c(OC)c1	none (no result: SRC3 inh, Gli-Sufu block, LRH-1 inv ag, NCOA1 inh)
O=C(c1cccc(S(=O)(=O)N2CCCC2)c1)N1CCN(c2ccccc2)CC1	none
COc1ccccc1CNC(=O)CCNS(=O)(=O)c1ccc2[nH]c(=O)oc2c1	Gli-Sufu block 56.9
Cc1cc(NS(=O)(=O)c2ccc(NC(=O)CSc3nnc(-c4ccco4)n3-c3ccc(Cl)cc3)cc2)nc(C)n1	none (no result: SRC3 inh, Gli-Sufu block, LRH-1 inv ag, NCOA1 inh)
C=CCCC[C@H]1OC(=O)[C@H](C)NC(=O)[C@H](C(C)C)NC(=O)[C@@H]2CCCN2C(=O)[C@H](Cc2ccccc2)OC(=O)[C@@H](C(C)C)N(C)C(=O)[C@H](C(C)C)NC(=O)C1(C)C	none (no result: SRC3 inh, Gli-Sufu block, LRH-1 inv ag, NCOA1 inh)
Cc1onc(-c2c(Cl)cccc2Cl)c1C(=O)Nc1ccc2c(c1)OCCO2	none
COc1ccc(NC(=O)N(C)C[C@@H]2OCCCC[C@@H](C)Oc3ccc(NS(C)(=O)=O)cc3C(=O)N([C@H](C)CO)C[C@@H]2C)cc1	none (no result: SRC3 inh, Gli-Sufu block, LRH-1 inv ag, NCOA1 inh)
O=C(Nc1ccc2c(c1)OCCO2)C1CC1c1ccccc1 (stereo not drawn)	none
CC(=NNC(=S)N1CCN(c2ccccn2)CC1)c1nccs1	Gli-Sufu block 88.6 (no result: NR2F2 inh, SRC2 inh)
Oc1c(CN2CCOCC2)cc(COCc2ccccc2)c2cccnc12	Gli-Sufu block 61
Cc1ccc(C)c(S(=O)(=O)N2CCN(Cc3ccc(O)c4ncccc34)CC2)c1	Gli-Sufu block 73.5
CCCCCCCCCCOC(=O)Cn1c(COc2ccc(OC)cc2)[n+](C)c2ccccc21	Gli-Sufu block 76 (no result: NR2F2 inh, SRC2 inh)
CCOC(=O)[C@]12CCCCC/C=C\1N(CCc1ccc(Cl)cc1)C(=O)[C@H]2CC(=O)NCCCCc1ccccc1	none (no result: SRC3 inh, Gli-Sufu block, LRH-1 inv ag, NCOA1 inh)
CCOC(=O)c1c(C)nn(-c2ccc(NC(=O)c3c(C)noc3C)cc2)c1C	SRC2 inh 54
CCCCCCCCNS(=O)(=O)/C=C/c1ccc(OC)cc1CNC(=O)OC(C)(C)C	none (no result: SRC3 inh, Gli-Sufu block, LRH-1 inv ag, NCOA1 inh)
CSc1ccc(-c2nc(CSCC(=O)NC3CC3)c(C)o2)cc1	Gli-Sufu block 70.3
COc1cc(/C=N/N(c2ccccc2)c2ccccc2)ccc1O	none
CCn1c(Cc2cccs2)nnc1SCC(=O)Nc1ccc2c(c1)OCCO2	none (no result: SRC3 inh, Gli-Sufu block, LRH-1 inv ag, NCOA1 inh)
